Assay outcomes from PubChem.
This is a sample that favours compounds with a hit; in the whole collection about 3.9% have one here.
SKOV3 invasion = Primary qHTS assay for Inhibitors of ovarian cancer metastasis using an organotypic tumor microenvironment (TME) model; SKOV3ip1-GFP adhesion/invasion on 3D omental model, fluorescence; Potency, µM (titrated, usually from 45.8 µM), inactives show at the top dose activity change, negative = inhibition, actives largely listed as inhibitors; hit rate 0.1% among 46,000; AID 1963576, 2024;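 also: potency is read from the fitted curve at half-maximal effect; plate controls were DMSO wells for no effect and tomatine positive control wells for full effect; nearly all actives have a fitted effect of over 65% in size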
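A 3D layer of primary human omental fibroblasts, mesothelial cells, fibronectin and collagen I, grown 48 hr, received SKOV3ip1-GFP cells in serum-free medium plus compounds at 0.36-46 umol/L. After 2 hr RT and 16 hr 37 C, fixed adherent GFP cells were counted; normalized to DMSO and tomatine.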
GPR32 ag = qHTS for Agonists of Human Resolvin D1 Receptor DRV1. CHO-K1 GPR32 beta-arrestin PathHunter luminescence, 90 min; zero percent set by DMSO-only wells. activation, % at 76.9 µM. hit rate 2.5% among 48,000. AID 1346428, 2018;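 active = activation of at least 60% and not above a set upper limit, about 1 call in 100 departs from these limits; inconclusive = activation of 40% to 60%, or above that upper limit; inactive = activation under 40%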; also: 0% is about no effect
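Readings come from a cell-based beta-arrestin complementation format: CHO-K1 GPR32 stable cells (2,500/well) treated 90 min with compounds, then beta-Gal substrate added for 1 h before chemiluminescence imaging.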
NTMT1 inhibitor = Primary qHTS for Inhibitors of N-terminal methyltransferase 1 (NTMT1): MTaseGlo Assay; N-terminal Xaa-Pro-Lys N-methyltransferase 1 (Homo sapiens), Q9BV86; NTMT1 MTase-Glo SAH luminescence, purified enzyme; Potency, µM (titrated, usually from 114 µM), for the others: top-dose activity change, negative = inhibition, usual class: inhibitors; hit rate 2.5% among 59,000; AID 1645870, 2021;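 also: potency is read from the fitted curve at half-maximal effect; plate controls were DMSO vehicle for no effect and no enzyme for full effect; nearly all actives have a fitted effect of over 65% in size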
Target sequence (Q9BV86 whole entry, looked up): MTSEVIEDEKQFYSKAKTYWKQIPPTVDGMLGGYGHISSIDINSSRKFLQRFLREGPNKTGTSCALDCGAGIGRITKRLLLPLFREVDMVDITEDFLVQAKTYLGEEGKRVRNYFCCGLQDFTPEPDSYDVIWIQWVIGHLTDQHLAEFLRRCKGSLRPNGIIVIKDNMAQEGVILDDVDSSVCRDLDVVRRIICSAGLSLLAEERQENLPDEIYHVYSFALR
FH mod = Identification of activators of human fumarate hydratase by quantitative high-throughput screening; AID 1347055, 2019; hit rate 0.22% among 54,000; Potency, µM (highest dose often 79.9 µM), for the others: top-dose activity change, negative = inhibition, usual class: inhibitors; Fumarate hydratase, mitochondrial (Homo sapiens), P07954; FH coupled MDH/diaphorase resazurin fluorescence, 15 min; also: potency is read from the fitted curve at half-maximal effect; % is scaled to controls: 0 for no effect and ±100 for the full control effect; the screen sought activators but most active calls are inhibition curves; nearly all actives have a fitted effect of over 45% in size
Target sequence (P07954 whole entry, looked up): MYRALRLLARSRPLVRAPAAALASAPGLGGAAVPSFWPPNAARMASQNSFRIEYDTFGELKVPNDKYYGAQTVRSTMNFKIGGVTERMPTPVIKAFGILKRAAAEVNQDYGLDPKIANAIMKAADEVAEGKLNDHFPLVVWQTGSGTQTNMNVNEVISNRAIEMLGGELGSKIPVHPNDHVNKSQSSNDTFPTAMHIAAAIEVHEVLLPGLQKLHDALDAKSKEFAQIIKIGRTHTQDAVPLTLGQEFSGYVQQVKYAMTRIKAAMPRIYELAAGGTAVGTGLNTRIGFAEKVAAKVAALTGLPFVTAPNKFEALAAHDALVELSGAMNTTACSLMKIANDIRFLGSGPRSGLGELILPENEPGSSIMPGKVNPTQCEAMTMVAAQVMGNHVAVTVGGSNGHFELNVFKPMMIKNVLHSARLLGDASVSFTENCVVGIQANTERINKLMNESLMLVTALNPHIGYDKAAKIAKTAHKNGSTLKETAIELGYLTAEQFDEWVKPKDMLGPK
An asterisk follows results filed as active; ! = a repeat was not active; [ ] = remark or other dose. Unless noted, calls follow the shape of the dose curve; as a rule, active = well fitted curve in the direction sought with a large enough effect; inconclusive = small, poorly fitted or top-dose-only effect, or another doubt; inactive = no such curve, though single readings can be large; an effect the other way counts as inactive or inconclusive.

How did C=C(CCC1C(C)(O)CCC2C(C)(C)C(O)CCC12C)C(O)CO (configuration not stated) do in these assays?
NTMT1 inhibitor: -13.0%[29.8 µM]; FH mod: -12.6%[53.3 µM]

Results for CC1CCCN(C(=O)c2cc3c(Cl)nc4ccccc4c3s2)C1 (configuration not stated) ?
SKOV3 invasion: -1.2%; GPR32 ag: 107.5*; NTMT1 inhibitor: inconclusive; FH mod: -24.8%

What do the screens show for `Nc1nc(=S)c2[nH]cnc2[nH]1`?
SKOV3 invasion: -28.2%; GPR32 ag: -50.8; NTMT1 inhibitor: 3.55µM*; FH mod: -14.9%[53.3 µM]

How did COc1ccc2c(C)c(CCC(=O)NCCc3ccccc3)c(=O)oc2c1 do in these assays?
SKOV3 invasion: -8.8%; GPR32 ag: 49.5

How did CC1CCN(C(=O)CSc2nnc(-c3ccccc3)o2)CC1 do in these assays?
SKOV3 invasion: -18.4%; GPR32 ag: -8.1; NTMT1 inhibitor: -1.4%; FH mod: -3.5%

What do the screens show for `O=C(CCS(=O)(=O)c1cccs1)Nc1ccc(C(=O)Nc2cccc(Cl)c2)cc1`?
SKOV3 invasion: 6.9%; GPR32 ag: 65.3*; NTMT1 inhibitor: 8.5%; FH mod: -21.4%

What do the screens show for `C=CC(=O)N1CCC(Oc2cc3c(Nc4ccc(Cl)c(Cl)c4F)ncnc3cc2OC)CC1`?
NTMT1 inhibitor: inconclusive; FH mod: -19.3%

What do the screens show for `O=C(O)c1c(Cl)c(Cl)c(Cl)c(Cl)c1-c1c2cc(I)c(=O)c(I)c-2oc2c(I)c(O)c(I)cc12`?
SKOV3 invasion: -5.0%; NTMT1 inhibitor: 3.55µM*; FH mod: inconclusive

What do the screens show for `CCOC(=O)N1CCN(C(=O)Cn2sc3nc(C)cc(C)c3c2=O)CC1`?
NTMT1 inhibitor: 3.16µM*; FH mod: 3.8%

What do the screens show for `CC(C)C[C@H](CC(=O)O)C(=O)N[C@@H](Cc1c[nH]c2ccccc12)C(=O)N[C@@H](C)c1ccccc1`?
SKOV3 invasion: 5.8%; NTMT1 inhibitor: 14.3%[57.5 µM]; FH mod: 8.2%[53.3 µM]

How did Cc1oc(-c2ccc(Cl)cc2)nc1CN1CCCC(C(=O)NCc2ccccc2)C1 (configuration not stated) do in these assays?
SKOV3 invasion: -12.8%; GPR32 ag: 106.4*; NTMT1 inhibitor: inconclusive; FH mod: -12.9%

Results for CCOc1ccccc1N1CC(c2nc3ccccc3n2CCOc2ccc(OC)cc2)CC1=O (configuration not stated) ?
SKOV3 invasion: -12.9%; GPR32 ag: 79.6*; NTMT1 inhibitor: 3.7%; FH mod: inconclusive

How did Oc1c(C(Nc2ccccn2)c2ccccc2)cc(Cl)c2cccnc12 (configuration not stated) do in these assays?
NTMT1 inhibitor: 0.6%[57.5 µM]

How did Cc1ccc(NC(=O)C(C)C)cc1C1CCN(Cc2ccc(Oc3ccc(F)c(F)c3)cc2)CC1 do in these assays?
NTMT1 inhibitor: 1.6%[57.5 µM]; FH mod: -16.5%

What do the screens show for `CC1=C2C(=O)C=C(CO)[C@@H]2[C@H]2OC(=O)[C@H](C)[C@@H]2[C@@H](O)C1`?
NTMT1 inhibitor: 3.7%[57.5 µM]; FH mod: 26.2%

How did O=C1C(Cl)=C(NCCN2CCOCC2)C(=O)c2ncccc21 do in these assays?
SKOV3 invasion: 5.9µM*; NTMT1 inhibitor: inconclusive; FH mod: -19.4%[53.3 µM]

What do the screens show for `Cc1ccc(-c2nc3ccccn3c2Nc2ccc3c(c2)OCCO3)o1`?
SKOV3 invasion: -5.8%; GPR32 ag: -3.5; NTMT1 inhibitor: 15.8µM*; FH mod: -8.4%

How did CC(C)(C)C(=O)OCc1cc(=O)n2nc(C3CCCCC3)sc2n1 do in these assays?
SKOV3 invasion: 4.5%; GPR32 ag: 79.1*; NTMT1 inhibitor: 0.0%; FH mod: 5.9%

How did COc1ccc2nc(-c3ccc(N(C)C)cc3)sc2c1 do in these assays?
NTMT1 inhibitor: -9.7%[57.5 µM]

How did O=C(NCc1ccccc1)c1csc(Nc2ccncn2)n1 do in these assays?
SKOV3 invasion: 19.7%; NTMT1 inhibitor: inconclusive; FH mod: -1.5%

Results for COc1ccc(CCN2CCC(Nc3nc4ccccc4n3Cc3ccc(F)cc3)CC2)cc1 ?
GPR32 ag: 94.6*; NTMT1 inhibitor: inconclusive; FH mod: -9.3%[53.3 µM]

What do the screens show for `Cc1ccc(NC(=O)CC(C)S(=O)(=O)c2ccc3c(c2)NC(=O)CO3)c(C)c1` (configuration not stated)?
SKOV3 invasion: 3.2%; GPR32 ag: 73.9*; NTMT1 inhibitor: 3.1%; FH mod: -19.0%

How did Clc1ccccc1-c1ccc2ncnc(NCc3cccs3)c2c1 do in these assays?
NTMT1 inhibitor: 4.6%

How did COc1ccc(-c2nnc(SCC(=O)N3CCC(C)CC3)o2)cc1 do in these assays?
SKOV3 invasion: 0.0%; GPR32 ag: 78.0*; NTMT1 inhibitor: -2.0%; FH mod: -8.2%

What do the screens show for `C[C@@H]1O[C@@H](OC[C@H]2O[C@@H](Oc3cc(O)cc4c3C(=O)C(O)(Cc3ccc(O)cc3)O4)[C@H](O)[C@@H](O)[C@@H]2O)[C@H](O)[C@H](O)[C@H]1O` (some centres not stated)?
NTMT1 inhibitor: -16.8%[12.6 µM]; FH mod: 0.5%[20.6 µM]

Results for Cn1cc(/C=C2\C(=O)Nc3cccnc32)c2ccccc21 ?
NTMT1 inhibitor: 44.7µM*

How did CCN(CC)c1cc(C)c2cc(NC(=O)c3cc(OC)cc(OC)c3)ccc2n1 do in these assays?
SKOV3 invasion: 4.7%; GPR32 ag: -3.8; NTMT1 inhibitor: -14.9%; FH mod: inconclusive

How did Cn1cc(-c2c[nH]c3ncnc(N4CCOCC4)c23)cn1 do in these assays?
NTMT1 inhibitor: -12.3%; FH mod: 0.5%

What do the screens show for `COC(=O)c1ccc(NC(=O)C2CCN(C(=O)c3ccc(F)cc3)CC2)cc1`?
SKOV3 invasion: 6.5%; GPR32 ag: 60.8*; NTMT1 inhibitor: 6.4%; FH mod: -5.2%

How did CC[C@@H]1C(=O)N(C)c2cnc(Nc3ccc(C(=O)NC4CCN(C)CC4)cc3OC)nc2N1C1CCCC1 do in these assays?
SKOV3 invasion: -17.3%; NTMT1 inhibitor: 25.1µM*!; FH mod: 6.2%[53.3 µM]

Results for CCCCn1c(CNC(=O)c2ccc(OC)cc2)nnc1SCC(=O)Nc1ccc(OC)cc1 ?
SKOV3 invasion: 23.6%; GPR32 ag: 3.0; NTMT1 inhibitor: inconclusive; FH mod: -2.1%

What do the screens show for `Cc1ccc2ccc3cc(C(=O)Nc4ccc(C)c(F)c4)nc3c2[nH]1`?
SKOV3 invasion: -6.0%; GPR32 ag: 60.4*; NTMT1 inhibitor: -12.2%; FH mod: -3.2%
